The chains are these.
T1: UNK ZnF1-3 (human, UniProt Q9C0B0 31-174)
T1 sequence: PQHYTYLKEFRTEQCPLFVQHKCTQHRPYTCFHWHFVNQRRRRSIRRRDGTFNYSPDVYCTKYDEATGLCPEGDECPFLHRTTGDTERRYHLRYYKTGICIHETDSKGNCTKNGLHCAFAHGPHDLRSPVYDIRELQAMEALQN

B1: chr9:115598534:115598535:+_ENSG00000148158_ENST00000374232|hu_mus|motif|central (ssRNA)
RNA: GGGAGUUCUACAGUCCGACGAUCCAGCUUAUAGCCUCCGGUGACGUGCUUGACUGACUCACCCACUCUGCUCAGCAAUGCGGUCCCUUGCUUCUUGUAGGCAUUCAGGUCCUUAGCAGUGAGGAACACAUUGAAGUGUUCAUUCAACAGAGGAUUGAGCAUCA
B2: chr8:41682716:41682717:-_ENSMUSG00000039431_ENSMUST00000048898|mus_hu|motif|central (ssRNA)
RNA: GGGAGUUCUACAGUCCGACGAUCCACAUCGCUGAGCUGCCAGUAAUGAUUAGGGAGGCCCAUCCGCGUGUAUUCUUCACGGAGAUCGAUCAGCACCCAGCCUUGCUCUCUUUCUUCUUUAUCCAGCAUGGGGUUGAAUGAAAACAACAGAGGAUUGAGCAUCA
B3: 34871406_34871526_3634_3pUTR_ENSMUSG00000037503_ENSMUST00000047534|mouse|control|control (ssRNA)
RNA: GGGAGUUCUACAGUCCGACGAUCAUGGUGGUGGGUUUGCUUCUCCAGAGUCAAGGAGCUUACAGUUUCCAAUACUCCACAACUCUAAACUGCAAGCAGCAGCAGCCGAGGAAGGAAGGCCCCUAGCCUCAGGGACGGCAGCAGCAACAGAGGAUUGAGCAUCA
B4: chr4:155540527:155540528:-_ENSMUSG00000041936_ENSMUST00000154494|mus_hu|FALSE|FALSE (ssRNA)
RNA: GGGAGUUCUACAGUCCGACGAUCGCCUGGACGGAAGGGAGGCCGGGCCAGCAGUCCCUCCGGCCAACACUCAGGCAAGAAAAUCAUAUCAAAAAGCAACAAGUUUACAAAAAUAGAAAAUAAUUACAGCGGGCGCGGGGCUCUCAACAGAGGAUUGAGCAUCA
B5: chr15:100311029:100311030:-_ENSMUSG00000044636_ENSMUST00000061457|mus_mus|motif|central (ssRNA)
RNA: GGGAGUUCUACAGUCCGACGAUCGCCUGGUCUACAUAGCAAGUCCCAGGCCAGCCAGGGCUGUUUAGCAACACACUGCCGGAAAAAAAAAAAAGAAAAAAGAAAAGAAAAGAAAAGAAAAGAAAAGAAAAGAAAAGAAAAGAACAACAGAGGAUUGAGCAUCA
B6: chr18:64617603:64617604:-_ENSMUSG00000024588_ENSMUST00000025484|mus_mus|FALSE|FALSE (ssRNA)
RNA: GGGAGUUCUACAGUCCGACGAUCGCGGGAGGCACACUGGAAGCCAGUUUGGCCUACAUAGGGCAAGCGAGAAAUAAGAUAAAAUAAGAUAAAACACAGGCAAGAGAGAAAUCACAGUUUGUGCCCAGACAAACGUGGCUUCUGCAACAGAGGAUUGAGCAUCA
B7: 91351710_91351830_385_5pUTR_ENSMUSG00000055013_ENSMUST00000027521|mouse|control|control (ssRNA)
RNA: GGGAGUUCUACAGUCCGACGAUCAAGAAAAAGAAAAAGAAAAAGAAAAGAACGCUGAGGAUGAAGCAGUAGAGGGGCUCAGUUCAUAGCAGGGACCAGCGUCCCGGGUCAGCGGGCCGUCCGGGAAGACCGCGGCGCCAUGGACAACAGAGGAUUGAGCAUCA
B8: chr3:38349274:38349275:-_ENSMUSG00000044864_ENSMUST00000156038|mus_mus|FALSE|FALSE (ssRNA)
RNA: GGGAGUUCUACAGUCCGACGAUCAAAUGACCAAGUACAGCAAGCAGGCUGGCUACAGCACCCUGGUCAGCCUGGUCCUCGCCAGAAGCUGUUUUUGUUCUACUUUAAAUCAGUUAAUAAUAAAAACAAAACAAAAGGGAAAAACAACAGAGGAUUGAGCAUCA
B9: chr9:108469239:108469240:-_ENSMUSG00000070283_ENSMUST00000074208|mus_hu|FALSE|FALSE (ssRNA)
RNA: GGGAGUUCUACAGUCCGACGAUCGGGAAGCUCAACGGGCGGACAGCGCAGCGAGGGUCGCGCUCGGUACAAGCUACGUAGCGCGAGAGCGGUGGCCAUGGCUGACCAACGCGCGGCGAAGUCGUCACCGGCGCCGUUAGUCCCCAACAGAGGAUUGAGCAUCA
B10: chr12:86311719:86311720:-_ENSMUSG00000042350_ENSMUST00000043169|mus_hu|FALSE|FALSE (ssRNA)
RNA: GGGAGUUCUACAGUCCGACGAUCGACUGCCAAAGGACGCCCCAGGAUCCCGAGCCGGGGGUUGCAGCGCGACGAAGUUCCACCUCCGCUGUCCUGGGAAGGGGCGGCAGCACUCAGCAGAAGACGGGCUCCCCACUCUCCCACCAACAGAGGAUUGAGCAUCA
B11: chr2:104430758:104430759:+_ENSMUSG00000027176_ENSMUST00000028599|mus_mus|motif|central (ssRNA)
RNA: GGGAGUUCUACAGUCCGACGAUCGGGACUACAACGUACGCACCAGCCGGCAAAGGGAAGCUAGAAAAGGAAAAUUAAACGGAAGGCAAACCCCACCAAAACCAGGAACACUACCCCUGUCCCUCAGAGCCAAAGCCGCCGCCACAACAGAGGAUUGAGCAUCA
B12: chr15:100311029:100311030:-_ENSMUSG00000044636_ENSMUST00000061457|mus_mus|FALSE|FALSE (ssRNA)
RNA: B5 RNA with G80U, G81A
B13: chr4:140556289:140556290:+_ENSMUSG00000036622_ENSMUST00000037055|mus_mus|mus_mus_mus_hu_False|8_78 (ssRNA)
RNA: GGGAGUUCUACAGUCCGACGAUCGAUGGAGCUCACCAGGCCCCCUUUUGCCGUGCAGAACCCUGUCCGGGUCACCACUGCCAGGACGUGCGGUCCCACAUAGGCCCGGGCCUGCAAGAUGAGGGUCCCACAGAAGAGUGUGUGCAACAGAGGAUUGAGCAUCA
B14: chr7:23239867:23239868:+_ENSG00000136243_ENST00000258742|hu_hu|FALSE|FALSE (ssRNA)
RNA: GGGAGUUCUACAGUCCGACGAUCCCCAAAACCAGCAGGGCUUCCAGAAGAGGCAGCAGCAAAUCCAGAGUUUGUUUUAAAACUAAAGUUCUGAGCAUUAUCACUGCUGCUGUUAUUGACUGGAAAGCCUGGCGACAUAAAUGUCAACAGAGGAUUGAGCAUCA
B15: chr2:181041410:181041411:-_ENSMUSG00000027581_ENSMUST00000103045|mus_hu|FALSE|FALSE (ssRNA)
RNA: GGGAGUUCUACAGUCCGACGAUCAGCAUGAAGCUGGGGGCGGGGGUGGGGGAGGAGGAACAAAAGUUGCAUCUAGACAGAGGUGAACGAAACAAAACCAAAACCCGAACGUGUUCUGUCGCAGGAUGGGCGCCGCCCGUCCCGCAACAGAGGAUUGAGCAUCA
B16: chr14:57575763:57575764:+_ENSMUSG00000021945_ENSMUST00000022511|mus_hu|FALSE|FALSE (ssRNA)
RNA: GGGAGUUCUACAGUCCGACGAUCCACUGUUUUCAGGCCAAAAUACUUAGUGUUAAAGUAGAACAGUGUAUUCAGAAGAGCUACUGGAGAGUGUGAUCCUAGUUGUUUUAUCCUCCAGAGAUAGUCUUCUUCAACUCGAGAGAACAACAGAGGAUUGAGCAUCA
B17: chr1:183495733:183495734:+_ENSG00000116698_ENST00000515829|hu_hu|FALSE|FALSE (ssRNA)
RNA: GGGAGUUCUACAGUCCGACGAUCGGAAGACUUCACACGGCAUGGUAAAUCUACAUUAAAUACUGUACACAGUUCUUGUAAUAACUGAGUAUAGAAGCCACUAGCUGCCUCUAGGAACAGAGAAAGGUUUGCCUGAACUUCACUCAACAGAGGAUUGAGCAUCA
B18: chr12:58340223:58340224:+_ENSMUSG00000079104_ENSMUST00000139049|mus_mus|motif|central (ssRNA)
RNA: GGGAGUUCUACAGUCCGACGAUCCUGUAUUUUGGAGCAGUGUUUCAUCUUGUCUUCCUGAGGUAUGGUAUUGGUAACGGCGGCUGCUUCAAAGCAUGCAUUGUUGAUGCGAGAAAUGGCAGGGCCAGAGAAGAUUCCAUGCGUCAACAGAGGAUUGAGCAUCA
B19: chr12:39763582:39763583:-_ENSG00000139116_ENST00000544797|hu_mus|hu_hu_hu_mus_False|18_58 (ssRNA)
RNA: GGGAGUUCUACAGUCCGACGAUCCUCUAGGAACUGGGCAUUCACUUUGAAUUCAGGAGGGGGCAGCCCGUUUUUAAUUGCUAUGUGCUUUUUCUCAUCAAUACUCUUGAACAGGUGUUUAACAGCUCGAGAGAUGAUGCCCUGCAACAGAGGAUUGAGCAUCA
B20: chr2:74756847:74756848:-_ENSG00000115307_ENST00000377526|hu_hu|FALSE|FALSE (ssRNA)
RNA: GGGAGUUCUACAGUCCGACGAUCGCCGCCAUUUUCGCGCCCGGCCGCAGGGGCUCUUGGGAAGGCGGAGUCUUUGGGCAUCCGCCCGGGGUGAGGGGACCCGAAGUCCUGAGGCGCGCCGGAAGGGCUAGCGGUCCCAGCAUACAACAGAGGAUUGAGCAUCA
B21: 138058580_138059465_3786_CDS_ENSMUSG00000041642_ENSMUST00000075164|mouse|control|control (ssRNA)
RNA: GGGAGUUCUACAGUCCGACGAUCGGAGGCCAGGGACUUGGUGAUGUUCUUGGUAGAGCUGUCCAAUGGGGGUCCUAGGCACUCCGCAGACACGGCCUUCAUCUGUGCGGAUAGCUUGGGCUCACCCUUGAACUUGAAGUCAUCCAACAGAGGAUUGAGCAUCA
B22: chr8:104447970:104447971:+_ENSG00000164934_ENST00000297579|hu_hu|hu_hu_hu_mus_False|78_98 (ssRNA)
RNA: GGGAGUUCUACAGUCCGACGAUCAUACACUUCCCUGCUUCGACUUUUGUCCACAGGAAAGAUUCGAAUAGACUUAUCAAAGCUGGCAGACACAAAUUCCUUCCCAGUGGGAGAGUAGUCCACAUCAAGUACUGCAGACACGUGCAACAGAGGAUUGAGCAUCA

Changes are numbered by the printed parent chain. The full ranking holds about 24,000 sequences; the median of “enrichment r” is about 0.99, and the highest 2% start at about 3.7. For the sample, the highest values were picked, then their nearest neighbours and some sequences at random.

The assay concerns the target T1, UNK ZnF1-3. In words: nsRBNS (natural sequence RNA bind-n-seq); RBNS binding buffer (assumed for nsRBNS): 25 mM Tris pH 7.5, 150 mM KCl, 3 mM MgCl2, 0.01% Triton X-100, 500 ug/ml BSA, 20 U/ml SUPERase-In, 4 C; UNK is unkempt and MSI1 is Musashi-1; names of the RNAs are library labels; protein concentration not given here; high values mean tight binding.
B1: the binding signal stood at 0.691 enrichment R.

In the case of B2, the binding signal was 1.07 enrichment R.

As to B3, the binding signal is 1.48 enrichment R.

Molecule B4 came in with a binding signal of 4.13 enrichment R.

B5: the binding signal came out at 4.43 enrichment R.

Molecule B6 returned a binding signal of 3.43 enrichment R.

For the molecule B7, the binding signal was 4.11 enrichment R.

For the molecule B8, the binding signal is 0.882 enrichment R.

The molecule B9 had a binding signal of 0.446 enrichment R.

B10 returned a binding signal of 1.33 enrichment R.

In turn, B11 displayed a binding signal of 2.17 enrichment R.

Regarding B12, the binding signal came to 4.34 enrichment R.

Take B13: the binding signal was 1.02 enrichment R.

In turn, B14 gave a binding signal of 0.668 enrichment R.

The molecule B15 came in with a binding signal of 3.3 enrichment R.

Molecule B16 returned a binding signal of 1.1 enrichment R.

For B17, the binding signal stood at 1.13 enrichment R.

Turning to B18, the binding signal was determined as 0.938 enrichment R.

B19 showed a binding signal of 1.58 enrichment R.

In turn, B20 registered a binding signal of 0.69 enrichment R.

As for B21, the binding signal was determined as 0.543 enrichment R.

On to B22, for which the binding signal turned out to be 0.994 enrichment R.

For the origin of these results see publication PMC12136788.
